Drawing on PubChem BioAssay (Tox21), this text covers Potency and activity change, negative = inhibition for 40 compounds.

Each structure is given as a SMILES string. Several values for one entry are separate records, joined by “and”; a condition that tells them apart may be missing. Identical values can stand only once. Inconclusive results are not listed. Where a call stands in place of a potency, no number is given. The source holds several records for some structures; these can differ, active in one and inactive in another. Activity calls are given as the source filed them. Calls come from the whole dose curve; as a rule, active = well fitted inhibition curve with a large enough effect in the repeat runs; inconclusive = weak or mixed curves, or effect the other way; inactive = no such curve, though single readings can be large or run the other way.
Potency is the fitted concentration of half-maximal effect.

In this experiment the target is Nuclear receptor ROR-gamma (Homo sapiens) (UniProt P51449). As to the kind of experiment: qHTS assay to identify small molecule antagonists of the retinoid-related orphan receptor gamma (ROR-gamma) signaling pathway (AID 1159521; note: nearly all actives have a fitted effect of over 50% in size; for activity change, negative = inhibition: top concentration of the series differs between compounds). To be noted: Tet-on RORgamma CHO cells, RORE-luciferase, 16 h; series mostly up to 92.4 µM. The text has this: U.S. Tox21 Program National Center for Advancing Translational Sciences [NCATS] NIH Chemical Genomics Center [NCGC] U.S. Environmental Protection Agency [EPA] National Institutes of Environmental Health Sciences [NIEHS] National Toxicology Program [NTP] U.S. Food and Drug Administration [FDA] Tox21 Assay Overview: Nuclear steroid hormone receptors are involved in many biological processes including inflammatory responses, cell proliferation, and apoptosis. Environmental factors or compounds disrupting these nuclear receptor pathways and gene expression may promote susceptibility to immunotoxicants and autoimmune diseases. One important group of these expression factors are the retinoid-related orphan receptors. To assess compounds that may interfere with the retinoid-related orphan receptor gamma (ROR-gamma) transcription factor, a cell-based luciferase assay was used. The CHO cell-based assay utilizes a TET-inducible ROR expression factor and ROR response element-LUC reporter gene. Reporter gene activity was induced using Doxycycline Hyclate and measured after 16 hr incubation. Tet-on ROR gamma CHO cells were used to screen against the Tox21 10K compound library for ROR gamma antagonists by quantification of decreased reporter gene activity in terms of decreased luminescence.
Tox21 Assay Protocol Summary: Tet-on ROR gamma CHO cells were dispensed at 1,000 cells in 4 uL of culture medium per well into white wall/solid bottom 1536-well plates using a Multidrop Combi (Thermo Scientific, Waltham, MA) dispenser. Following incubation at 37 C and 5% CO2 for 4 hr, 23 nL of compounds dissolved in DMSO, positive controls or DMSO only were transferred by a Pintool station (Kalypsys, San Diego, CA) and after 2 hr incubation at 37 C, one ul of 1 uM (final concentration) of Doxycycline Hyclate was added to all the wells by using a Flying Reagent Dispenser (FRD) (Aurora Discovery, San Diego, CA). After 16 hr incubation at 37 C and 5% CO2, 5 uL of ONE-Glo reagent (Promega Corporation, Madison, WI) was added to each assay plate using FRD. After 30 min incubation at room temperature, luminescence was quantified on a ViewLux plate reader (Perkin Elmer, Waltham, MA).
(In general: In qHTS, concentration-response curves come from the screen itself.)
For the compound `C=CCOC(=O)c1ccccc1C(=O)OCC=C`, the Potency result is “inactive”.

Turning to `ON=C1CCCCC1`, the Potency result was “inactive”.

With `c1ccc2c(c1)ccc1ccccc12`, the Potency result is “inactive”.

For `O=C(CC(C(=O)OC1CCCCC1)S(=O)(=O)O)OC1CCCCC1` (stereo not given), the Potency entry was “inactive”.

Consider `CN(C)CCCN`, for which the Potency result is “inactive”.

Regarding `Cc1cc(C)c(C)cc1C`, the Potency entry was “inactive”.

As for `OCCOCCOCCO`, the Potency result was “inactive”.

Consider `CCN(CC)CCCC(C)Nc1ccnc2cc(Cl)ccc12` (stereo not given), for which the activity change, negative = inhibition is 0.0918% [at 8.39 µM] (inactive) and -4.56% [at 19 µM] (inactive).

Consider `CCCCN(CCCC)CCCC`, for which the Potency result was “inactive”.

Take `CCc1cccc(C)c1N`: the Potency entry is “inactive”.

Consider `CCCSc1ccc2nc(NC(=O)OC)[nH]c2c1`, for which the Potency entry was “inactive”.

For the compound `CCCCCC/C(C=O)=C\c1ccccc1`, the Potency result was “inactive”.

Turning to `O=[N+]([O-])c1ccc(/C=C/c2ccc([N+](=O)[O-])cc2S(=O)(=O)O)c(S(=O)(=O)O)c1`, the Potency entry was “inactive”.

For `Cc1cccc(O)c1`, the Potency result is “inactive”.

For the compound `CCCCCCCCCCCCc1ccccc1`, the Potency entry was “inactive”.

For `O=C(O)c1ccc(C(=O)O)cc1`, the Potency result is “inactive”.

Take `OC[C@H]1O[C@@](CO)(O[C@H]2O[C@H](CO)[C@@H](O)[C@H](O)[C@H]2O)[C@@H](O)[C@@H]1O`: the Potency entry is “inactive”.

Turning to `Fc1ccc(Br)cc1`, the Potency entry is “inactive”.

Regarding `OCC(CO)(CBr)CBr`, the Potency entry was “inactive”.

Regarding `C=C(C)C(=O)OCCOCCOCCOC(=O)C(=C)C`, the Potency entry is “inactive”.

For `CC1CCC(C(C)C)C(O)C1` (stereo not given), the Potency entry is “inactive”.

`CCCCCCCCCCCCOCCO`: the Potency result was “inactive”.

Turning to `COc1ccc(Cl)cc1C(=O)NCCc1ccc(S(=O)(=O)NC(=O)NC2CCCCC2)cc1`, the Potency entry is “inactive”.

`COS(C)(=O)=O`: the Potency entry was “inactive”.

`O=C(O)CCCC[C@@H]1SC[C@@H]2NC(=O)N[C@@H]21`: the Potency entry was “inactive”.

On to `NNc1nncc2ccccc12`, for which the Potency entry is “inactive”.

For the compound `OCc1cccnc1`, the Potency entry was “inactive”.

As for `CC(O)COCC(C)O` (stereo not given), the Potency entry is “inactive”.

Take `Nc1cc([N+](=O)[O-])ccc1O`: the Potency entry is “inactive”.

In the case of `CCCC(C)=O`, the Potency result is “inactive”.

Consider `CSCCC=O`, for which the Potency result was “inactive”.

With `CN(C)CCOCCN(C)C`, the Potency entry was “inactive”.

Take `O=C=NCCCCCCN=C=O`: the Potency is 26.7 µM (active) and inactive.

With `C#C[C@]1(O)CC[C@H]2[C@@H]3CCC4=CC(=O)CC[C@@H]4[C@H]3CC[C@@]21C`, the Potency is 30.6 µM (active).

With `CC1CCC2CC1C2(C)C` (stereo not given), the Potency entry was “inactive”.

Consider `Cc1occc(=O)c1O`, for which the Potency result was “inactive”.

In the case of `CCCCC(CC)COC(=O)CCCCC(=O)OCC(CC)CCCC` (stereo not given), the Potency result was “inactive”.

On to `CC1=C(C)S(=O)(=O)CCS1(=O)=O`, for which the Potency was 54.5 µM (active).

As to `CC1=CCC2CC1C2(C)C` (stereo not given), the Potency entry is “inactive”.

In the case of `C=C(C)C(=O)Nc1ccc(Cl)c(Cl)c1`, the Potency entry is “inactive”.
